Test results reported in PubChem BioAssay AID1240 (Sanford-Burnham Center for Chemical Genomics, 2008).
Out of some 50,000 compounds screened, about 800 (1.6%) showed an effect of 50% or more. The entries come from a sample that favours strong results as a whole.

Molecular target: Bcl-2-like protein 10 (Homo sapiens) (UniProt Q9HD36)
Experiment: Phenotype converters, Bcl-B/TR3 peptide binding displacement, primary biochemical FP (AID 1240);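 note: 0% = Bcl-B with tracer peptide and DMSO and 100% = tracer peptide lacking Bcl-B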
Settings: GST-Bcl-B / FITC-TR3 peptide fluorescence polarization; stronger effect = higher value; compound at 3.75 mg/L

Sequence of Bcl-2-like protein 10 (Homo sapiens) (Q9HD36 whole entry, looked up): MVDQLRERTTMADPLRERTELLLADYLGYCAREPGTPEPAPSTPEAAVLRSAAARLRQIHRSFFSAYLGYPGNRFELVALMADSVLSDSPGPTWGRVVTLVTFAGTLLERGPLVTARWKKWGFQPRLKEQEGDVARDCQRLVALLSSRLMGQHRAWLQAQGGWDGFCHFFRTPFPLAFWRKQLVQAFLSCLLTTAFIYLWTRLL

Row | SMILES | displacement [%]
1 | O=C1NC(=O)N(c2ccc(Cl)cc2)C(=O)/C1=C/c1ccc(O)c(Br)c1 | -8.4
2 | O=c1c(-c2nc3ccccc3s2)coc2cc(OCc3ccc([N+](=O)[O-])cc3)ccc12 | 6.2
3 | O=C(/C=C/c1ccc(-c2cccc([N+](=O)[O-])c2)o1)c1ccco1 | 79.3
4 | Cc1occc1C(=O)Nc1ccc(C(=O)O)cc1 | -1.9
5 | CCC(=O)/C(C)=C(\NC(=O)c1ccccc1)c1ccccc1 | -4.8
6 | Cc1ccc(-n2nc3cc(C)c(NC(=O)c4cccc(C)c4)cc3n2)cc1 | 85.1
7 | Cc1[nH]c(=O)c(C(=O)/C=C/c2ccccc2Cl)c2c1CCCC2 | 11
8 | COc1ccc(N2C(=O)C3C4C=CC(C5CC45)C3C2=O)c([N+](=O)[O-])c1 (stereo not given) | 12.7
9 | CNc1cc([N+](=O)[O-])ccc1N/C=C\C(=O)c1ccc2c(c1)OCO2 | 97.2
10 | CN(C)c1ccc(/C=C/c2nc3ccccc3c(=O)n2-c2cccc3ccccc23)cc1 | 105
11 | Cn1c(=O)cc2c3c(c(Nc4cccc(Cl)c4)ccc31)C(=O)c1ccccc1-2 | 15.7
12 | COc1ccc(-c2nc3ccccc3o2)cc1NC(=O)c1cc2ccccc2cc1OC | -8.6
13 | COC(=O)c1ccccc1P(C)(C)=O | 1
14 | Cc1[nH]c2ccccc2c1/C=C/c1nc2ccccc2c(=O)n1C | 186
15 | COc1cccc(CN2CCN(C(=O)c3cccc(Cl)c3)CC2)c1 | 3.6
16 | CCOc1ccccc1NC(=O)CN1C(=O)/C(=C/c2cccc(Br)c2)SC1=S | 78.7
17 | Cc1cc(C)c(/C(O)=C/c2nc3ccccc3oc2=O)c(C)c1 | 13.8
18 | Cc1cccc(-c2cc(NC(=O)c3ccc(Br)cc3)n[nH]2)c1 | 9.4
19 | COc1ccc(-n2nc3cc(C)c(NC(=O)c4cccnc4)cc3n2)cc1 | 5.1
20 | CN(C)CCCNC(=O)c1ccc(N(C)S(=O)(=O)c2ccccc2)cc1 | -13.4
21 | COc1ccc(C2SCC(=O)N2CCc2ccc(OC)c(OC)c2)c(OC)c1 (stereo not given) | -6.4
22 | CCOC(=O)c1c(NC(=O)C(C)N2C(=O)c3ccccc3C2=O)sc2c1CCC(C)C2 (stereo not given) | 2.5
23 | CC(=O)N1c2ccccc2NC2=C(C(=O)CC(c3ccccc3)C2)C1c1ccccc1Cl (stereo not given) | -12

Row | SMILES | displacement [%]
24 | O=[N+]([O-])c1ccccc1N[C@H]1O[C@H](CO)[C@@H](O)[C@@H]1O | 6
25 | COc1ccc(-c2nc3ccccc3o2)cc1NC(=O)c1ccc(Br)o1 | 63
26 | CCn1c(O)c(/C=N/N=C2CCCC2)c2ccc(C3=NNC(=O)CC3)cc21 | 45.9
27 | O=C(Nc1ccc2oc(-c3ccc(Cl)cc3Cl)nc2c1)c1ccc2c(c1)OCCO2 | 2.1
28 | O=C(Nc1cccc(NC(=O)c2ccc(Cl)cc2Cl)c1)c1ccc(-c2ccc([N+](=O)[O-])cc2)o1 | 106
29 | O=c1[nH]c(=O)n(-c2cccc(C(F)(F)F)c2)c(O)c1C=C1C=CC=N1 | 6.3
30 | Cc1ccc(S(=O)(=O)Oc2cccc(/C=c3/sc4nc5ccccc5n4c3=O)c2)cc1 | -0.5
31 | O=C1NC(=Nc2ccc(O)cc2)S/C1=C\c1ccc(F)cc1 | 7.7
32 | CCOC(=O)c1c(NC=O)sc2c1CCC2 | -2.1
33 | Cc1ccccc1NC(=O)C1CC(=O)N(c2ccccc2)C1 (stereo not given) | 6.2
34 | CC(C)C1=NN2C(=N)/C(=C/c3ccc(-c4cccc(C(=O)O)c4)o3)C(=O)N=C2S1 | -26.4
35 | Cc1ccc(C(=O)Nc2ccc(NC(=O)c3ccco3)c(Cl)c2)cc1C | -8.9
36 | CC(C)(C)C1(O)CC(C(F)(F)F)=NN1C(=O)COc1ccccc1 (stereo not given) | -7.4
37 | Cc1ccccc1CNC(=O)CN(c1ccc(Oc2ccccc2)cc1)S(C)(=O)=O | 7.2
38 | C#CCOc1c(Br)cc(/C=C2\C(=O)NC(=O)N(c3ccc(Cl)cc3)C2=O)cc1OC | -0.6
39 | CC1=C/C(=N/OS(=O)(=O)c2ccccc2)C=CC1=O | 28.6
40 | CCOC(=O)C1=C(C)N=c2s/c(=C\c3ccc(N(CC)CC)o3)c(=O)n2C1c1ccc(OC)c(OC)c1 (stereo not given) | -25
41 | CC1CCN(Cc2c(O)ccc3c4c(c(=O)oc23)CCC4)CC1 | 12.8
42 | CCN(Cc1ccccc1)C(=O)c1ccccc1[N+](=O)[O-] | -11.3
43 | COc1ccc(-c2c(C#N)c(N)nc3c2CCCCC3)cc1OC | -2.3
44 | Nc1ccc2c(c1)C(=O)c1ccccc1C2=O | 6.9
45 | COc1ccc(-c2cc(CC(=O)c3ccccc3)cc(-c3ccc(OC)cc3)n2)cc1 | 7.7
46 | O=c1c2ccccc2nc(/C=C/c2c[nH]c3ccccc23)n1-c1ccc([N+](=O)[O-])cc1 | -62.9

Row | SMILES | displacement [%]
47 | CCCC1=NN2C(=N)/C(=C/c3ccc(OCc4ccc(F)cc4)c(OCC)c3)C(=O)N=C2S1 | -6.7
48 | O=c1c2ccccc2nc(SCc2ccccc2)n1Cc1ccccc1 | -0.7
49 | CCOC(=O)C1=C(C)N=c2s/c(=C\c3ccc(O)c(OC)c3)c(=O)n2C1c1cccc(OC)c1 (stereo not given) | -2.1
50 | CCc1ccc(-c2csc(-c3cc4cccc(OC)c4oc3=O)n2)cc1 | -23.6
51 | O=C1S/C(=C/c2ccc(-c3ccc(F)cc3)o2)C(=O)N1c1ccccc1 | 12.2
52 | O=C(Nc1ccc(-c2nc3ccccc3s2)c(O)c1)c1ccc(-c2cccc([N+](=O)[O-])c2)o1 | 6.1
53 | CCc1ccccc1NC(=O)c1c(NC(=O)c2ccccc2)sc2c1CCC2 | -15.6
54 | COc1ccc(CC(=O)O/N=C(\N)Cc2ccc([N+](=O)[O-])cc2)cc1OC | 14.2
55 | O=C1OC(c2ccc(F)cc2)=N/C1=C\c1ccc(Cl)cc1 | 4.3
56 | CN1C(=O)C(=Cc2ccc(N3CCOCC3)cc2)C(=O)N(C)C1=O | 8.9
57 | O=c1oc(-c2ccco2)nc2cc(Cl)ccc12 | 56
58 | O=C(NCc1cccnc1)c1cccc(S(=O)(=O)N2CCCCC2)c1 | 2.2
59 | Cc1cc(NC(=O)c2ccc(-c3ccc(Br)cc3)o2)ccc1NC(=O)c1ccco1 | -2.6
60 | N#C/C(=C\c1ccc(-c2ccccc2[N+](=O)[O-])o1)C(=O)Nc1cccc(Br)c1 | -6.3
61 | O=c1[nH]c2ccccc2nc1/C=C(\O)c1cccs1 | 98.7
62 | O=C(/C=C/c1ccc(-c2ccccc2)o1)c1ccc(F)cc1 | 54.3
63 | C=CCN1C(=O)/C(=C\c2ccc(OCc3cccc4ccccc34)cc2)SC1=S | 87.1
64 | COc1ccc(/C=C(/C#N)C(=O)Nc2cccc(Br)c2)c(OC)c1 | -8.7
65 | N#C/C(=C\c1ccc(O)cc1)c1nc(-c2ccc(-c3ccccc3)cc2)cs1 | 21.6
66 | CN1CCN(CCCOc2ccc(Br)cc2)CC1 | -8.4
67 | CCOC(=O)C1=C(O)/C(=C/c2ccc(N(C)C)cc2)SC1=Nc1cccc2ccccc12 | 168
68 | Cc1ccc(NS(=O)(=O)c2ccc([N+](=O)[O-])cc2)cc1 | 15.1
69 | CC(=O)NC1=NC(=O)/C(=C\c2ccc(-c3ccc(C(=O)O)cc3)o2)S1 | -27

Row | SMILES | displacement [%]
70 | CSc1nc2sc3c(c2c(=O)[nH]1)CCCC3 | 6.2
71 | O=[N+]([O-])c1ccccc1S(=O)(=O)NCc1ccc2c(c1)OCO2 | -3.4
72 | COCCOC(=O)c1c(C)oc2c1cc(NS(=O)(=O)c1ccc(F)cc1)c1ccccc12 | 18
73 | CCOc1ccccc1NC(=O)CN1C(=O)/C(=C\c2cc(OC)c(OC)c(OC)c2)SC1=S | 36.8
74 | COc1cc(C(=O)NN2C(=O)/C(=C/c3ccc(OC)c(OC)c3)SC2=S)ccc1O | -28.1
75 | COc1ccc(-c2nn(-c3ccccc3)cc2/C=C2\N=C(c3ccccc3)OC2=O)cc1[N+](=O)[O-] | 93.8
76 | COC(=O)c1cccc(-n2c(C)cc(/C=C3\SC(NC(C)=O)=NC3=O)c2C)c1 | 1.1
77 | COC(C(=O)NNC(=O)c1cccc(Cl)c1)c1ccccc1 (stereo not given) | -5.9
78 | O=C(Cc1ccccc1)Nc1ccc(Cl)c(-c2nc3cc(Cl)ccc3o2)c1 | -37.9
79 | O=C(O)c1cnn2c(C(F)(F)F)cc(-c3cccs3)nc12 | 5.9
80 | COc1cccc(NC(=O)c2cc(Cl)ccc2Cl)c1 | 11.1
81 | Cc1nc2c(sc3nc(C)c(C)c(C)c32)c(=O)o1 | 0
82 | COc1cc(/C=C(/C#N)c2nc3ccccc3[nH]2)c([N+](=O)[O-])cc1OCCC(C)C | 69.6
83 | Cc1ccccc1OCCOc1ccc(/C=C2/SC(=S)N(C)C2=O)cc1 | 0.3
84 | CCOC(=O)C1=C(O)/C(=C/c2ccc(Cl)cc2)SC1=Nc1ccc(OC)cc1 | 3.1
85 | CC(=O)c1cc(F)c(N2CCN(C(=O)c3ccccc3Br)CC2)cc1C | -5.4
86 | COc1ccc(-n2cnc3cc(NS(=O)(=O)c4ccc(C)cc4)ccc32)cc1 | -1.2
87 | C=CCOc1c(Br)cc(/C=C2/N=C(c3ccccc3)OC2=O)cc1OC | -4.9
88 | CCN1C(=O)N(CC)C2C1N(COC(C)=O)C(=O)N2COC(C)=O (stereo not given) | 1.5
89 | COc1cc(/C=c2/sc3nc4ccccc4n3c2=O)cc(Br)c1OCc1ccccc1 | 1.8
90 | CCOc1ccc(S(=O)(=O)N(CC(=O)NC)c2ccc(C)cc2)cc1 | 1.7
91 | CCOC(=O)/C=C/C(=O)Nc1sc(C)c(C)c1C(N)=O | -2
92 | CCOc1ccccc1/C=C/C(=O)c1cccs1 | -11.9

Row | SMILES | displacement [%]
93 | O=C(Cc1cccs1)NCC1CCCO1 (stereo not given) | 14.5
94 | COC(=O)c1ccc(NC(=O)CC2Nc3ccccc3NC2=O)cc1 (stereo not given) | 108
95 | COc1cc(OC)c(C(=O)N2CC(=O)Nc3ccccc32)c(OC)c1 | 4.9
96 | O=C(O)CSCCCN1C(=O)c2cccc3cccc(c23)C1=O | 8
97 | C=CCOc1ccc(/C=C2\SC(=S)N(c3ccc(OC)cc3)C2=O)cc1OC | 6.7
98 | O=C1NC(=S)N/C1=C/c1cccc(O)c1 | -6.7
99 | O=C(NC(=S)Nc1ccc(-c2nc3ncccc3o2)cc1)c1ccco1 | 112
100 | CC(=O)NC1=NC(=O)/C(=C\c2ccc(C)o2)S1 | 96
101 | O=C(COc1ccccc1F)Nc1nc(-c2cccs2)c(NC(=O)c2ccccc2)s1 | 14.6
102 | Cc1cc(C=C2C(=O)c3ccccc3C2=O)c(-c2ccccc2)n1-c1ccccc1 | 68
103 | O=C(Nc1ccccc1[N+](=O)[O-])c1ccccc1Cl | 8.4
104 | O=C(O)C1C2CCC(O2)C1C(=O)N1CCN(c2ccc(F)cc2)CC1 (stereo not given) | -9.7
105 | O=C1N=C(N2CCOCC2)S/C1=C/c1ccc(Cl)cc1 | -0.1
106 | CCOC(=O)C1=C(C)N=c2s/c(=C\c3cccc(OC)c3O)c(=O)n2C1c1ccccc1 (stereo not given) | -0.2
107 | COc1cc([N+](=O)[O-])ccc1-c1ccc(/C=C2\C(=O)NC(=S)N(c3ccc(Cl)cc3)C2=O)o1 | 16.2
108 | CCCN=C(C)c1c(C)[nH]n(-c2nc3ccccc3s2)c1=O | 68.8
109 | CCOC(=O)c1c(NC(=O)c2ccc(Cl)cc2Cl)sc(C(N)=O)c1C | 88.7
110 | COc1cccc(NC(=O)CCCN2C(=O)c3cccc4cccc(c34)C2=O)c1 | 6.9
111 | Nc1nonc1-c1ncc(-c2ccc(Br)cc2)nn1 | 30.1
112 | Cc1cc(Cl)ccc1OCC(N)=O | -0.8
113 | O=C(Nc1ccc2oc(-c3ccccc3)nc2c1)c1ccc(-c2ccc([N+](=O)[O-])cc2)o1 | 22.1
114 | COc1ccc(/C=C2\N=C(c3ccccc3F)OC2=O)c(OC)c1 | 72.1
115 | COc1cc(/C=C2\SC(N)=NC2=O)cc(Br)c1OCc1cccc2ccccc12 | -62.1
